# Bioassay records: PubChem BioAssay, several laboratories
# This is a sample that favours compounds with a hit; in the whole collection about 4.7% have one here.
# PLK1 kinase inh: blocks human PLK1 kinase activity. AID 619. recombinant PLK1 kinase, TR-FRET peptide phosphorylation. P53350. inhibition, % at 10 µM. 0.53% of 97,000 active;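 active means inhibition of 50% or more in the single-concentration screen; inactive means inhibition below 50%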;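 further: 0% = DMSO max control and 100% = H-89 dihydrochloride min control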
# Target sequence (P53350 whole entry, looked up): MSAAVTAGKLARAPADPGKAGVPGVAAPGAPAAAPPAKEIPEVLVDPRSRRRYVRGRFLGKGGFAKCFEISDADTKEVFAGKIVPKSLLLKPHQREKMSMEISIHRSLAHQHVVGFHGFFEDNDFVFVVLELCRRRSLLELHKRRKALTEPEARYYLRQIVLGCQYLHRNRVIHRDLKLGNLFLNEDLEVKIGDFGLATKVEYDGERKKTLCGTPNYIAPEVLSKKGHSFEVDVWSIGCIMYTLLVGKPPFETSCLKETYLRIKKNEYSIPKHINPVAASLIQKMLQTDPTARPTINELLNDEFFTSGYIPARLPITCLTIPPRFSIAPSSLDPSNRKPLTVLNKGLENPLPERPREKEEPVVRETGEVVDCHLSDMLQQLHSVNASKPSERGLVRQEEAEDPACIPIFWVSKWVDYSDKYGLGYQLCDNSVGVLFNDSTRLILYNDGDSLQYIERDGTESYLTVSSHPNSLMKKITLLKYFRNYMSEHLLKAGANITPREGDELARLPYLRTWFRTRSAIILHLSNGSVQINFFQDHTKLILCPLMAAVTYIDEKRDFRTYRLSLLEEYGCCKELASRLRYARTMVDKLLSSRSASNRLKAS
# DAT uptake mod: modulates human dopamine transporter uptake under cocaine; AID 449768; 1.3% of 110,000 active; B-score at 10 µM; LLC-PK1 hDAT cells, [14C]-dopamine uptake with cocaine IC80; actives deviate in either direction; Q01959;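 active means Z score or B-score, a plate-position-corrected score, falls beyond the plate's 99.7% confidence bounds, in either direction; inactive means both scores lie inside the 99.7% bounds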;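 further: scored against the spread of the other compound wells on the same plate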
# SDO1 yeast rescue: compounds rescuing growth of sdo1-depleted yeast, bone marrow failure model; AID 817; S. cerevisiae sdo1-depleted JHY4D growth rescue, OD600 30 h; hits give high values; pdr5 snq2 efflux-pump mutant strain; 0.21% of 140,000 active; z-score at 10 µM;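 active means z-score above 3 at both the 24 hr and the 30 hr optical density reads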;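 further: z-score against mean and SD of all compound wells on the same plate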
# Plk1 PBD FP: Plk1 (human) PBD binding inhibition. P53350. Plk1 PBD phosphopeptide binding, fluorescence polarization. inhibition, %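 (tested at about 20 µM)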. 0.13% of 97,000 active. AID 693; in the data active means inhibition above about 34%, passing the limit was not always enough
# Cav3 T inh: blocks human Cav3.2 T-type calcium channel; B-score at 10 µM; AID 449739; Cav3.2-expressing cells, Fluo-4 calcium fluorescence FDSS; hits give low values; 4% of 100,000 active;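 active means single-dose well whose peak fluorescence ratio is a statistical outlier from its plate by either plate-standardised score or position-corrected B-score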
# Pyk2 oligo antag: antagonists of human Pyk2 oligomerization | Q293 cells, Pyk2 FERM NanoBiT luminescence; hits give low values | z-score (the deposit names both 25 µM and 10 µM) | 0.83% of 99,000 active;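 active means Z-score of -3 or lower, scaled per plate to the spread of control and sample wells; inactive means z-score above -3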;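 further: negative z-score means lost luminescence so less FERM oligomerization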
# * = called active by the depositor; . = no result shown; ! = a repeat was not active; [ ] = dose if it differs, or a comment.
SMILES,PLK1 kinase inh,DAT uptake mod,SDO1 yeast rescue,Plk1 PBD FP,Cav3 T inh,Pyk2 oligo antag
O=C(NC1CC1)c1cccc(Nc2ccc(-c3ccc4c(c3)OCCO4)nn2)c1,1.3,-0.00256,1.1,-7.7,-0.67,-3.35*
Nc1nc(OCC(F)(F)F)cc(Oc2ccccc2F)n1,-3.1,0.743,0.57,-0.1,-0.545,-3.81*
CC(=O)N1c2ccccc2C(C)(C)C2CCC(C)CC21 (stereo not given),-13.4,-0.467,-0.66,16.1,-4.58*,-0.78
c1ccc(CN(CC2=NCCN2)c2ccccc2)cc1,.,-0.548,0.36,.,-2.79*!,.
O=c1ccn(Cc2ccc(F)cc2)c2ccnc(C(F)(F)F)c12,.,.,1.43,.,.,.
COc1coc(C(O)C[N+](=O)[O-])cc1=O (stereo not given),.,.,1.54,.,.,.
CCOC(=O)c1nnn(-c2ccccc2)c1C,-0.2,0.603,-0.79,-20.4,0.357,0.07
O=C(CNC(=O)/C(=C\c1ccccc1)NC(=O)c1ccc(Br)cc1)OCc1ccccc1,-1.9,0.316,-0.29,-11.2,-6.62*,-0.4
CC(=O)Nc1ccccc1OCC(=O)N(Cc1ccccc1)C(C)C,.,.,0.96,.,.,.
O=C1c2ccccc2-c2nc3ccccc3nc21,-4.7,-0.184,-1.77,11.7,0.927,1.03
CCOc1ccc(NC(=O)C23CC4CC(C2)CC(c2ccccc2)(C4)C3)cc1,-4.9,0.101,0.31,-12.2,-1.87*,0
COc1ccc(-n2c(Cc3cccn3C)nnc2SCC(=O)Nc2ccc(C(C)=O)cc2)cc1,-0.8,0.0949,-0.26,2.9,-8.37*,.
O/N=C(\c1ccc(Cl)cc1)c1ncc(C(F)(F)F)cc1Cl,-4.9,-0.101,0.09,-4.5,-6.05*,1.58
COc1ccc(C2N(c3ccccc3)C(=S)N3CCCN23)cc1 (stereo not given),.,.,-0.05,.,.,1.21
CC(C)c1ccccc1-n1c(SCC(=O)N2CCN(c3ccccc3)CC2)nnc1-c1cccnc1,-6.0,2.9,-0.04,2.3,-4.41*,-1.24
COc1ccc(C(=O)Nn2cnc3scc(-c4cccs4)c3c2=O)c(O)c1,1.9,0.117,-0.68[7.5 µM],5.0,-9.05*,-1.28
O=c1[nH]c(CN2CCN(C/C=C/c3ccccc3)CC2)nc2cc(Cl)ccc12,69.2*,0.00777,-1.23,-18.2,-1.64,0.3
Cc1cccc(C)c1NC(=O)C(c1ccc([N+](=O)[O-])cc1)N1CCCCC1 (stereo not given),-16.9,-0.608,-0.89,5.0,-5.57*,-0.62
Cc1cc(C)c2c(N)c(S(=O)c3ccc(C(C)(C)C)cc3)sc2n1 (stereo not given),-2.6,0.243,-1.11,6.0,-2.25,-0.01
CCOC(=O)c1nn(-c2ccc(F)cc2)c(-c2ccccc2)c1C(=O)c1ccccc1,-7.1,-1.32,-0.4,-20.8,-0.431,-3.1*
COc1ccc(CN(C(=O)c2cccs2)C(C(=O)NC2CCCCC2)c2ccc3ncccc3c2)cc1 (stereo not given),-7.5,.,-0.42,-5.6,.,-3.09*
COc1ccc(C(c2nnnn2C2CCCC2)N2CCC(C)CC2)cc1 (stereo not given),-12.6,-2.98*,-1.62,5.0,-4.44*,-1.35
Cc1ccc(-n2c(Cc3cccn3C)nnc2SCC(=O)Nc2cc(C)on2)cc1,-9.5,-0.978,0.46,14.6,-0.177,-0.59
CCCCCCc1cc2cc(S(=O)(=O)c3ccc(Cl)cc3)c(=O)oc2cc1O,.,0.00472,-1.82,.,-0.214,.
S=C(Nc1cccc(Cl)c1)Nc1ccccc1Oc1ccccc1,-1.4,-0.109,-0.91,-8.7,-7.23*,-0.82
SMILES,PLK1 kinase inh,DAT uptake mod,SDO1 yeast rescue,Plk1 PBD FP,Cav3 T inh,Pyk2 oligo antag
C=C1CC(C(=O)N/N=C/c2ccccc2)C1,.,.,1.54,.,.,.
O=C(O)CC/C(=N\NC(=O)c1ccccc1Br)c1ccccc1,.,.,1.51,.,.,.
CS(=O)(=O)N(CC(=O)N1CCCC1)Cc1ccc(Cl)cc1,.,.,1.17,.,.,.
CCNc1nc(NCC)n2c(SCC(=O)Nc3ccccc3[N+](=O)[O-])nnc2n1,.,.,1.36,.,.,.
CCCNC(=S)Nc1ccc(Oc2ccccc2)cc1,-12.5,0.0285,-0.74,2.1,-1.09,0.9
CCCCOC(=O)c1ccc(NC(=O)COC(=O)CSc2nc(C)cc(C)n2)cc1,.,.,-0.65,.,.,0.4
COc1ccc(N(CC(=O)Nc2cccc(C(F)(F)F)c2)S(C)(=O)=O)cc1,-2.2,0.264,-0.63,-1.6,-3.32*,-2.05
O=C(/C=C/c1ccc(S(=O)(=O)N2CCOCC2)cc1)NCc1ccccc1Cl,.,.,-0.89,.,.,.
COc1ccc(/C=C2\SC(=S)N(Cc3cccnc3)C2=O)cc1C,.,.,-1.06,.,.,.
CCOC(=O)c1cnc(-n2nc(C)cc2C)nc1NCCc1ccccc1,7.6,1.97,-2.19,11.1,-4.14*,-0.98
Cc1cc2ccccc2n2c(SCC(=O)Nc3ccc(S(=O)(=O)N4CCC(C)CC4)cc3)nnc12,.,.,-0.79,.,.,.
CC(C)Oc1cc(NC(=O)CS(=O)CC(=O)Nc2cccc(C(F)(F)F)c2)c(Cl)cc1Cl (stereo not given),-14.8,-0.88,-1.62,-16.8,-3.82*,-0.44
CCn1nccc1C(=O)Nc1ccc(Cl)cn1,-8.8,-0.644,0.82,-11.8,-0.203,0.11
COc1ccc(CCC(=O)Nc2ccc(C)c([N+](=O)[O-])c2)cc1,.,.,0.86,.,.,.
COc1ccc2nc3c(cc2c1)c(NC(=O)c1cccs1)nn3CC(C)C,3.1,.,-1.89,-25.2,.,-3.39*
CN(C)S(=O)(=O)c1cccc(C(=O)OCC(=O)NC2CCCc3ccccc32)c1 (stereo not given),.,.,1.14,.,.,.
Cc1cc2cc(CCNC(=O)c3c(-c4ccccc4Cl)noc3C)c(=O)[nH]c2cc1C,.,-0.244,0.01,.,-3.72*,.
CCN(CC)C(=O)CSc1nnc(-c2ccccc2)n1-c1ccccc1,-13.4,-0.0156,0.31,9.3,-0.0335,-0.83
Cc1ccc(NC2=Nc3ccccc3CC2)cc1,-12.4,-0.0437,0.35,4.5,-0.631,-0.4
O=C(Nc1nc(-c2cccs2)cs1)c1cccc(S(=O)(=O)N2CCCCCC2)c1,-9.1,-0.93,-0.26,-26.5,-2.94,-0.78
Cc1cc(N2CCC(C)CC2)nc(SCC(=O)c2ccccc2)n1,-16.6,-0.993,-1.42,-15.4,-4.67*,-2.59
CCCn1c(SCC(=O)N2CCN(c3ccccc3)CC2)nc2ccccc2c1=O,-6.9,0.222,-1.45,25.3,-6.25*,0.97
CCOC(=O)COc1ccc(-c2nnc(-c3ccccc3)o2)cc1,-9.5,-1.03,0.38,-9.5,-1.36,-0.12
Cc1ccccc1OCCCC(=O)Nc1nccs1,14.8,0.172,-0.34,-17.2,-0.661,0.41
